PubChem BioAssay (EPA / NIEHS)
Inconclusive results are not listed. The source made the active and inactive calls. The calls were made as follows, unless noted: active = hit-call score of the fitted dose curve at least 0.9, where 1 is the maximum; inconclusive = response in the unintended direction; inactive = score below 0.9.

Columns and labels:
[1] = ATG_TAL_CIS: Attagene CIS-FACTORIAL HepG2 Assay for human TAL Basal Promoter (AID 2282966; active = hit-call score of the fitted dose curve at least 0.9, where 1 is the maximum; inactive = score below 0.9;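 also: background control endpoint measuring basal TAL promoter reporter mRNA not a specific factor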); conditions: HepG2 Attagene cis-factorial TAL promoter reporter; actives raise or lower the signal
In short: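 HepG2 cells were transiently transfected with promoter-driven multiplexed reporter units and dosed for 24 h. Reporter mRNA was measured by RT-PCR with capillary electrophoresis fluorescence; bidirectional fits used DMSO as baseline, serving as a background control.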

[2] = molecular target: Estrogen receptor (Homo sapiens) (UniProt P03372); experiment: ATG_ERa_TRANS: Attagene TRANS-FACTORIAL HepG2 Assay for human Estrogen Receptor alpha (ERa) (AID 2282970); conditions: HepG2 Attagene TRANS ERa GAL4 reporter, mRNA
Estrogen receptor (Homo sapiens), sequence (P03372 whole entry, looked up, the tested form may be a part): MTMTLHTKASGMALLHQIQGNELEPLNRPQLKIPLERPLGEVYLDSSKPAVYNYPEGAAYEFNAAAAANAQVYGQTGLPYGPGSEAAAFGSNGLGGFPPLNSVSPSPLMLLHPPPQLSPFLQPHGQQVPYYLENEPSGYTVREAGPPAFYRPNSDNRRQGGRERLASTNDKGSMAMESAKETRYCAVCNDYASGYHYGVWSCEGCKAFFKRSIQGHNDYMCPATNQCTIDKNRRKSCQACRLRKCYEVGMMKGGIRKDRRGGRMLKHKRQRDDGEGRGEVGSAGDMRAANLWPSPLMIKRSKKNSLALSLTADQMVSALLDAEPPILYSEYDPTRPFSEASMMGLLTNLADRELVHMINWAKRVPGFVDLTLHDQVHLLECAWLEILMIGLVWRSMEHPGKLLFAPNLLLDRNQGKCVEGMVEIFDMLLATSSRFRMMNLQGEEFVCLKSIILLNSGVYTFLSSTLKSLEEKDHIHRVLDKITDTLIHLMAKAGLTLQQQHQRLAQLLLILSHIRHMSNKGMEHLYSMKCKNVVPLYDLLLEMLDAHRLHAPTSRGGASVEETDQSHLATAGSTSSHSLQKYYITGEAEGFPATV
In short: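 HepG2 cells transiently transfected with multiplexed GAL4-UAS reporter units; ERa activity read via exogenous chimeric NR-Gal4 protein. After 24 hour compound exposure, reporter mRNA measured by RT-PCR with 6-FAM labelling and capillary electrophoresis; gain-of-signal fitted relative to DMSO.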

[3] = molecular target: X-box-binding protein 1 (Homo sapiens) (UniProt P17861); experiment: ATG_Xbp1_CIS: Attagene CIS-FACTORIAL HepG2 Assay for human X-box Binding Protein 1 (XBP1) (AID 2282972; active = hit-call score of the fitted dose curve at least 0.9, where 1 is the maximum; inactive = score below 0.9); conditions: HepG2 XBP1 cis-element reporter, Attagene multiplex; actives raise or lower the signal
X-box-binding protein 1 (Homo sapiens), sequence (P17861 whole entry, looked up): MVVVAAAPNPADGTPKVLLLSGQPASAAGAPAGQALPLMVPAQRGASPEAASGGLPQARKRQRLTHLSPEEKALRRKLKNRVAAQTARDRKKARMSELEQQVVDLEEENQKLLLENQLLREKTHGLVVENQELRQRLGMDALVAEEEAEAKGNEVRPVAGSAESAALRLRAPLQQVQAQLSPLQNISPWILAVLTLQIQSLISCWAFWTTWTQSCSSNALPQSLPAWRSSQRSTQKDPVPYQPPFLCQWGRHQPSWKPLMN
In short: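 HepG2 cells transiently transfected with multiple cis-element reporter units report endogenous TF activity; 24 h exposure, then reporter mRNA measured by RT-PCR, 6-FAM labelling, HpaI digestion and capillary electrophoresis. Bidirectional fitting versus DMSO.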

[4] = molecular target: Androgen receptor (Homo sapiens) (UniProt P10275); experiment: ATG_AR_TRANS: Attagene TRANS-FACTORIAL HepG2 Assay for human Androgen Receptor (AR) (AID 2282973); conditions: HepG2 Attagene TRANS-FACTORIAL AR reporter transcription
Androgen receptor (Homo sapiens), sequence (P10275 whole entry, looked up, the tested form may be a part): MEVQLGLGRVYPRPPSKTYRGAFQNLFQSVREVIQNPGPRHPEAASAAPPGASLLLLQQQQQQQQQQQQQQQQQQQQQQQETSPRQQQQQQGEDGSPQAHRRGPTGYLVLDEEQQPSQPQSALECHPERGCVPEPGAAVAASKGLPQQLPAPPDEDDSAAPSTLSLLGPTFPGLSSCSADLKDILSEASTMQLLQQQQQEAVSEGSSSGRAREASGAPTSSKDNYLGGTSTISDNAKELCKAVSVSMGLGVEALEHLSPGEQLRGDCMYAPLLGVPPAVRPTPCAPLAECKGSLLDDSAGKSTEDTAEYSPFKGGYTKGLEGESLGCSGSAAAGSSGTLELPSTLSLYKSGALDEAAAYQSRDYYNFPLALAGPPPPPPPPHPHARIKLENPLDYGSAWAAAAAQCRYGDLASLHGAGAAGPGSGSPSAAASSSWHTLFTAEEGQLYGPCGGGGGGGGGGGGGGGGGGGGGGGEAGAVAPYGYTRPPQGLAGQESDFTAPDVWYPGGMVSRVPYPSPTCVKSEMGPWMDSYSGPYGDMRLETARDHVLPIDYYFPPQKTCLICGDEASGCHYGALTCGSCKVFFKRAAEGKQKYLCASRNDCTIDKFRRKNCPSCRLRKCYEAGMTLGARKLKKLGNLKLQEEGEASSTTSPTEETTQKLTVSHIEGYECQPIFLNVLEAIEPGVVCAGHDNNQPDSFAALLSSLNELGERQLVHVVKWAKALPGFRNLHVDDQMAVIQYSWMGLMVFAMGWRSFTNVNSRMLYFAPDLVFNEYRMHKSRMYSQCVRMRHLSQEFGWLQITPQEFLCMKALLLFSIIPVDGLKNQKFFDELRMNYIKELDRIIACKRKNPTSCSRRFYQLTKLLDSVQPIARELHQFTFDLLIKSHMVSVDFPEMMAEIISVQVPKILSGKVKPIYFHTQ
In short: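 HepG2 cells transiently transfected with multiplexed GAL4-UAS reporter units and chimeric NR-Gal4 fusion; 24 h compound exposure. Reporter mRNA measured by RT-PCR, 6-FAM labelling, HpaI digestion and capillary electrophoresis; gain-of-signal fitted relative to DMSO baseline.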

[5] = ATG_M_06_TRANS: Attagene TRANS-FACTORIAL HepG2 Assay for M06 Transcription Factor (Internal Marker) (AID 2282983); conditions: HepG2 Attagene TRANS M06 internal marker reporter;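 also: reporter transcript level by RT-PCR then capillary electrophoresis fluorescence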
In short: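 HepG2 cells transiently transfected with multiplexed GAL4-UAS reporter transcription units; after 24 h compound exposure, reporter mRNA measured by RT-PCR, FAM-labelled primer extension, HpaI digestion and capillary electrophoresis. Gain-of-signal fitted versus DMSO baseline; background control readout.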

[6] = molecular target: Transcriptional activator Myb (Homo sapiens) (UniProt P10242); experiment: ATG_Myb_CIS: Attagene CIS-FACTORIAL HepG2 Assay for human Myeloblastosis (Myb) Proto-Oncogene Transcription Factor (AID 2282986; active = hit-call score of the fitted dose curve at least 0.9, where 1 is the maximum; inactive = score below 0.9); conditions: HepG2 Attagene CIS-FACTORIAL Myb reporter transcription; actives raise or lower the signal
Transcriptional activator Myb (Homo sapiens), sequence (P10242 whole entry, looked up): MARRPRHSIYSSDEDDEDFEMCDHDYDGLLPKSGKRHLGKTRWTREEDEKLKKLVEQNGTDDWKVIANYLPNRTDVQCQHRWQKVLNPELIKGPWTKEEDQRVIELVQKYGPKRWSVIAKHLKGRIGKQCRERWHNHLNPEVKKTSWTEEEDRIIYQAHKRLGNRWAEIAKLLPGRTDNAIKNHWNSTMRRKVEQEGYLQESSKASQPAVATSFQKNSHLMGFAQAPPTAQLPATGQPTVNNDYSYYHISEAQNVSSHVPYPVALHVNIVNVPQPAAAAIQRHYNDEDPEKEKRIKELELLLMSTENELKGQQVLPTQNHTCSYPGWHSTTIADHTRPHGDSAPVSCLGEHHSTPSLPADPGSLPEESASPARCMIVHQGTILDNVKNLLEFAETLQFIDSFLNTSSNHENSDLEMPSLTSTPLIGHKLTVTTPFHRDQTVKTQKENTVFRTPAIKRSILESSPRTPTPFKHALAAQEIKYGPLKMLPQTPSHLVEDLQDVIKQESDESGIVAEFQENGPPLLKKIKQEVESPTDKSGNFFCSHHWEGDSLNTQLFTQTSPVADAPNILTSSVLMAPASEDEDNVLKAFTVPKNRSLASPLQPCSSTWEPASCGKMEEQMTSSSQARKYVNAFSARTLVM
In short: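 Reporter mRNA is quantified by RT-PCR and capillary electrophoresis 24 h after dosing HepG2 cells transfected with cis-regulated reporter units, which track endogenous transcription factor activity. Gain and loss of signal are fitted versus DMSO baseline.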

[7] = ATG_VDRE_CIS: Attagene CIS-FACTORIAL HepG2 Assay for human Vitamin D Receptor Element (VDRE) (AID 2282968; active = hit-call score of the fitted dose curve at least 0.9, where 1 is the maximum; inactive = score below 0.9); conditions: HepG2 VDRE cis-reporter transcription, actives raise or lower the signal
In short: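 In transiently transfected HepG2 liver cells, gain or loss of reporter mRNA after 24 h exposure is scored relative to DMSO, using fluorescence detection by capillary electrophoresis of RT-PCR products.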

[8] = molecular target: Nuclear receptor subfamily 1 group I member 3 (Homo sapiens) (UniProt Q14994); experiment: ATG_CAR_TRANS: Attagene TRANS-FACTORIAL HepG2 Assay for human Constitutive Androstane Receptor (CAR) (AID 2282969); conditions: HepG2 Attagene TRANS-FACTORIAL CAR reporter;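 also: activators raise reporter mRNA above DMSO so AC50 marks induction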
Nuclear receptor subfamily 1 group I member 3 (Homo sapiens), sequence (Q14994 whole entry, looked up, the tested form may be a part): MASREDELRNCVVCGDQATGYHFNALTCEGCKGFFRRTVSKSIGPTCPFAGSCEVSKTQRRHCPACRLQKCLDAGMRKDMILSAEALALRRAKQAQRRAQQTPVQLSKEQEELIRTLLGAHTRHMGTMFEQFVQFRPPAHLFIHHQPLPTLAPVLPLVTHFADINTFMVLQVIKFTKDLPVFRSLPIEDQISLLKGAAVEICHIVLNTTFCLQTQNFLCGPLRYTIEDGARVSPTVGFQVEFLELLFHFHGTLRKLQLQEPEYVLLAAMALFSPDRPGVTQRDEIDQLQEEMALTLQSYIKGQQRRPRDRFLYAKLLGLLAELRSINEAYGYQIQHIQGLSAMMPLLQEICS
In short: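 Readout is reporter mRNA induction, quantified by fluorescent primer extension and capillary electrophoresis after RT-PCR. Cells were HepG2 transiently carrying chimeric NR-Gal4 constructs with GAL4-UAS reporters, treated for 24 h; activity scored upward from DMSO.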

[9] = molecular target: Glucocorticoid receptor (Homo sapiens) (UniProt P04150); experiment: ATG_GR_TRANS: Attagene TRANS-FACTORIAL HepG2 Assay for human Glucocorticoid Receptor (GR) (AID 2282978); conditions: HepG2 Attagene TRANS GR reporter, mRNA transcription;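 also: activators score as hits since higher reporter transcript over DMSO is fitted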
Glucocorticoid receptor (Homo sapiens), sequence (P04150 whole entry, looked up, the tested form may be a part): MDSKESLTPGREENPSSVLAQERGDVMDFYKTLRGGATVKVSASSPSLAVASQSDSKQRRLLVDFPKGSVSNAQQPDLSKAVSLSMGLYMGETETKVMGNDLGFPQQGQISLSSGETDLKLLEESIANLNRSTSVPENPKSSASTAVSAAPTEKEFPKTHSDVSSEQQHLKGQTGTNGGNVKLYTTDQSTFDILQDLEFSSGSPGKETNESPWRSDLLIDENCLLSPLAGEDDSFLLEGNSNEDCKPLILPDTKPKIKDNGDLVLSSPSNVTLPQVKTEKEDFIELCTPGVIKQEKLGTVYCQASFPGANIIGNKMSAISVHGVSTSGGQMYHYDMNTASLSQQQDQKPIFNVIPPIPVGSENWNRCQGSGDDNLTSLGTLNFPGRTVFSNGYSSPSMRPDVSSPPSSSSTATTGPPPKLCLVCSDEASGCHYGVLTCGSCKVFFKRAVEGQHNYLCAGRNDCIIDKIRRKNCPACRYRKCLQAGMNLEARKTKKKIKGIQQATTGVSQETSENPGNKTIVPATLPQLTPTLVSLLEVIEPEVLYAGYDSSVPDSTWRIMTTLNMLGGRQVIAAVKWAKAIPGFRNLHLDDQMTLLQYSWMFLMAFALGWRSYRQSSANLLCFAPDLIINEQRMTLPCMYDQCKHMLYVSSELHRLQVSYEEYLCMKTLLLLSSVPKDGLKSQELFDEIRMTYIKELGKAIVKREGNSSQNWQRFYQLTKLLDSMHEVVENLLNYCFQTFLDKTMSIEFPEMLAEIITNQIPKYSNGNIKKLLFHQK
In short: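 Readout is reporter transcript from a chimeric GR-Gal4 acting on GAL4-UAS in transfected human HepG2 liver cells after 24 h exposure, quantified by RT-PCR and capillary electrophoresis. Activation fitted upward against DMSO.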

[10] = molecular target: Oxysterols receptor LXR-beta (Homo sapiens) (UniProt P55055); experiment: ATG_LXRb_TRANS: Attagene TRANS-FACTORIAL HepG2 Assay for human Liver X Receptor beta (LXRb) (AID 2282981); conditions: HepG2 Attagene TRANS GAL4-LXRb reporter, mRNA
Oxysterols receptor LXR-beta (Homo sapiens), sequence (P55055 whole entry, looked up, the tested form may be a part): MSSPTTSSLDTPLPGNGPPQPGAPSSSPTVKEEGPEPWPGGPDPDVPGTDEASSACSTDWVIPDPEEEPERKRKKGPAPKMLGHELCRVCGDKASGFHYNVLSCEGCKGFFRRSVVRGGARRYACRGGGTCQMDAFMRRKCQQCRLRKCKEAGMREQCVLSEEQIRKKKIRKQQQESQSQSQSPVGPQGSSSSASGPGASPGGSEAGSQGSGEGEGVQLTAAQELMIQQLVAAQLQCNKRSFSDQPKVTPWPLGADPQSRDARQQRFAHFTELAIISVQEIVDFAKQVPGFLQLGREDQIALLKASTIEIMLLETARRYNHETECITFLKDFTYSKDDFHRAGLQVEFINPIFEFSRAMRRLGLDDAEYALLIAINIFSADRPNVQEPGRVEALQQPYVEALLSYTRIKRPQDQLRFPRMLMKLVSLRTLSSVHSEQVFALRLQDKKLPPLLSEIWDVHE
In short: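 Cells: HepG2, transiently transfected with GAL4-UAS reporter units plus LXRb-Gal4 fusion. Treatment: 24 h. Detection: reporter mRNA by RT-PCR, 6-FAM labelling, HpaI digestion, capillary electrophoresis.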

[11] = molecular target: Hepatocyte nuclear factor 4-alpha (Homo sapiens) (UniProt P41235); experiment: ATG_HNF4a_TRANS: Attagene TRANS-FACTORIAL HepG2 Assay for human Hepatocyte Nuclear Factor 4 alpha (HNF4a) (AID 2282982); conditions: HepG2 HNF4a transactivation reporter, mRNA readout
Hepatocyte nuclear factor 4-alpha (Homo sapiens), sequence (P41235 whole entry, looked up): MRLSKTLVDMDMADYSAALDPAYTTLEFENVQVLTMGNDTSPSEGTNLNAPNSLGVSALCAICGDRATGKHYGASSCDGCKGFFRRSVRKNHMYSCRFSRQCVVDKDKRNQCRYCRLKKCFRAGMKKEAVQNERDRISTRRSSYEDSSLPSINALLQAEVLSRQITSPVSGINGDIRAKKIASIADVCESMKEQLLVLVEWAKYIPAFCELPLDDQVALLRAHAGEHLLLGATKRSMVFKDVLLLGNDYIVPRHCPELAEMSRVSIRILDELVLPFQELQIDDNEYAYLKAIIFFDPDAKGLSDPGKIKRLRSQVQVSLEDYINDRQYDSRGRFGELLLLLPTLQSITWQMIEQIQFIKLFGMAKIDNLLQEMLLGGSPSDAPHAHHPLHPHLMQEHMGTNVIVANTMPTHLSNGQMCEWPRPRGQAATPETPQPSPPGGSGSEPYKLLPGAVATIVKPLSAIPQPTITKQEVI
In short: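 Transfected HepG2 reporter cells are dosed for 24 h; reporter RNA is reverse-transcribed, amplified, fluorescently labelled and HpaI-digested before CE sizing. Positive-direction fit against DMSO.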

[12] = ATG_M_32_TRANS: Attagene TRANS-FACTORIAL HepG2 Assay for M32 Transcription Factor (Internal Marker) (AID 2282984); conditions: HepG2 Attagene TRANS M32 internal marker reporter
In short: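 Using transiently transfected HepG2 cells exposed to test chemicals for 24 h, reporter transcripts are converted to labelled cDNA fragments and quantified by capillary electrophoresis. DMSO defines the activity baseline.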

[13] = ATG_M_19_TRANS: Attagene TRANS-FACTORIAL HepG2 Assay for M19 Transcription Factor (Internal Marker) (AID 2282974); conditions: HepG2 Attagene TRANS-FACTORIAL M19 internal marker reporter
In short: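 Background-control readout: after 24 h chemical exposure of transfected HepG2 carrying GAL4-driven reporter units, RNA was reverse-transcribed, amplified, fluorescently labeled and sized by capillary electrophoresis; gain-of-signal fit against DMSO.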

[14] = molecular target: Steroid hormone receptor ERR1 (Homo sapiens) (UniProt P11474); experiment: ATG_ERRa_TRANS: Attagene TRANS-FACTORIAL HepG2 Assay for human Estrogen-Related Receptor alpha (ERRa) (AID 2282971); conditions: HepG2 Attagene TRANS reporter, ERRa transactivation
In short: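 HepG2 cells transiently transfected with multiplexed GAL4-UAS reporter units reading chimeric ERRa-Gal4 activity; 24 h compound exposure. Reporter mRNA measured by RT-PCR, 6-FAM labelling, HpaI digest and capillary electrophoresis; gain of signal fitted versus DMSO baseline.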

[15] = ATG_GAL4_TRANS: Attagene TRANS-FACTORIAL HepG2 Assay for GAL4 (Internal Marker) (AID 2282976); conditions: HepG2 Attagene TRANS GAL4 internal marker reporter
In short: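 HepG2 cells transiently transfected with multiplexed GAL4-UAS reporter constructs were dosed for 24 h. Reporter mRNA was measured by RT-PCR, 6-FAM primer extension, HpaI digestion and capillary electrophoresis, and gain of signal was fitted relative to DMSO.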

[16] = molecular target: Estrogen-related receptor gamma (Homo sapiens) (UniProt P62508); experiment: ATG_ERRg_TRANS: Attagene TRANS-FACTORIAL HepG2 Assay for human Estrogen-Related Receptor gamma (ERRg) (AID 2282977); conditions: HepG2 Attagene TRANS reporter, ERRg transactivation;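 also: hits increase reporter signal over DMSO so potencies reflect activators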
In short: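 HepG2 cells transiently transfected with multiplexed GAL4-UAS reporter units and chimeric NR-Gal4 constructs were exposed to test chemicals for 24 h. Reporter mRNA was measured by RT-PCR, 6-FAM primer extension, HpaI digestion and capillary electrophoresis; gain-of-signal versus DMSO.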

[17] = molecular target: Bile acid receptor (Homo sapiens) (UniProt Q96RI1); experiment: ATG_FXR_TRANS: Attagene TRANS-FACTORIAL HepG2 Assay for Farnesoid X Receptor (FXR) (AID 2282979); conditions: HepG2 Attagene TRANS FXR-GAL4 reporter transcription;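 also: hits raise reporter mRNA above DMSO so AC50 marks FXR activation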
Bile acid receptor (Homo sapiens), sequence (Q96RI1 whole entry, looked up, the tested form may be a part): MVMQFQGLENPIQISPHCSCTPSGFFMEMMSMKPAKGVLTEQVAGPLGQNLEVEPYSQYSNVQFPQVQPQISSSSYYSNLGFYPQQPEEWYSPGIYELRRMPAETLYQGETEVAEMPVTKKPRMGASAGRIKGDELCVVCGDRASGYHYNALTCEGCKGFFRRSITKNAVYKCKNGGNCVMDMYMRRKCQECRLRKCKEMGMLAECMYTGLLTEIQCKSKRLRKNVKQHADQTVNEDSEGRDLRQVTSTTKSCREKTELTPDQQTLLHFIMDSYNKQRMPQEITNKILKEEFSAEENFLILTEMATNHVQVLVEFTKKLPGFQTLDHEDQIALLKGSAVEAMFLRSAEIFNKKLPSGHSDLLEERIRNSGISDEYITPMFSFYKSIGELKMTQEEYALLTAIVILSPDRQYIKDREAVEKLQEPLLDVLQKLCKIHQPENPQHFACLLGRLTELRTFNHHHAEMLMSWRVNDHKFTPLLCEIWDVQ
In short: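 HepG2 cells transiently transfected with reporter constructs in which a chimeric FXR-GAL4 protein drives a GAL4-UAS reporter; 24 h compound exposure. Reporter mRNA measured by RT-PCR, FAM labelling, HpaI digestion and capillary electrophoresis; gain-of-signal versus DMSO.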

[18] = molecular target: Nuclear receptor subfamily 4 group A member 2 (Homo sapiens) (UniProt P43354); experiment: ATG_NURR1_TRANS: Attagene TRANS-FACTORIAL HepG2 Assay for human Nuclear Receptor Related Protein 1 (NURR1) (AID 2282985); conditions: HepG2 Attagene TRANS reporter, mRNA readout
In short: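 Cells: HepG2, transiently transfected. Exposure: 24 h. Detection: fluorescence of labelled RT-PCR products separated by capillary electrophoresis; upward fit versus DMSO.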

Measured: AC50

O=P(OCC(Br)CBr)(OCC(Br)CBr)OCC(Br)CBr (stereo not given)
inactive: [1] | [2] | [4] | [5] | [6]
active: [3] 8.88 µM

Nc1cc2c3c(c1)C(c1ccccc1)=N[C@@H](NC(=O)c1cccnc1)C(=O)N3CC2
active: [7] 38.4 µM | [3] 92.1 µM
inactive: [1] | [8] | [2] | [9] | [10] | [11] | [5] | [12] | [6]

CCCN(CCC)c1c([N+](=O)[O-])cc(C(C)C)cc1[N+](=O)[O-]
inactive: [1] | [7] | [8] | [2] | [3] | [13] | [6]

c1nc[nH]n1
inactive: [1] | [7] | [8] | [3] | [10] | [5] | [12] | [6]
active: [2] 24.8 µM

CC(C)(C)c1ccccc1OP(=O)(Oc1ccccc1)Oc1ccccc1
active: [2] 5.03 µM | [18] 57.4 µM
not listed: [4] | [5] | [10] | [11]
inactive: all other assays above

CCCCC(CC)COP(=O)(Oc1ccccc1)Oc1ccccc1 (stereo not given)
active: [7] 0.866 µM | [2] 1.16 µM | [3] 100 µM | [6] 143 µM
not listed: [10] | [14] | [15] | [16] | [18]
inactive: all other assays above
